Compound activity deposited in PubChem by National Center for Advancing Translational Sciences (NCATS).
Compounds with a hit are over-represented: about 4.6% of the library has one in this group of screens.
D1 potentiator: Potentiators of Human D1 Dopamine Receptor: qHTS; D(1A) dopamine receptor (Homo sapiens), P21728; HEK293 TREx D1 cells, calcium flux, dopamine EC20 potentiation; potentiation, % at 10 µM; 0.036% of 360,000 active; in the data active = potentiation above about 30%
D1 antag: Antagonist of Human D 1 Dopamine Receptor: qHTS. D(1A) dopamine receptor (Homo sapiens), P21728. HEK293 TREx D1 cells, calcium flux, dopamine EC80; hits give low values. activity change, negative = inhibition, % at 10 µM. 3.2% of 360,000 active. AID 504652, 2011; in the data active = activity change below about -30%
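After overnight tetracycline induction at 30 C, force-coupled D1 HEK293 cells took up a no-wash calcium dye at room temperature. Compounds were added and monitored 180 s, and the response to EC80 dopamine was then recorded.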
TRHR agonist: qHTS for Small Molecule Agonists and Allosteric Enhancers of Human TRH Receptor: Primary Screen for Agonists. Thyrotropin-releasing hormone receptor (Homo sapiens), P34981. TRHR cells, calcium flux fluo-8, FDSS agonist mode. activation, % at 2 µM. 0.18% of 360,000 active. AID 493084, 2011
Target sequence (P34981 whole entry, looked up): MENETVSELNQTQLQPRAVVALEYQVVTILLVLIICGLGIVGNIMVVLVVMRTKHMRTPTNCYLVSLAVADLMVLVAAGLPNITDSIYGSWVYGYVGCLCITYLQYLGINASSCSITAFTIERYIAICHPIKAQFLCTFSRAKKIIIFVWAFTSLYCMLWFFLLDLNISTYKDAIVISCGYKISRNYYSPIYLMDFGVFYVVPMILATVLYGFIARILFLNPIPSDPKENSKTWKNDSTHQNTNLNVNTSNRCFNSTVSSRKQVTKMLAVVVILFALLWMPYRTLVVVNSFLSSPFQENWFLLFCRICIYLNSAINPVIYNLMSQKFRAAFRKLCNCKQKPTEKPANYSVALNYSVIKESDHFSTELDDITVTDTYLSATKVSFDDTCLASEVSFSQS
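TRHR-expressing cells, plated overnight in medium with 10% serum, were loaded with fluo-8 calcium dye at room temperature. After a 10 s baseline, library compound was pin-added and calcium release was recorded kinetically (ex 480/em 530) as agonist response.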
D1 agonist: Allosteric Agonists of the Human D1 Dopamine Receptor: qHTS | D(1A) dopamine receptor (Homo sapiens), P21728 | HEK293 T-REx D1 cells, calcium flux, agonist mode | 1% of 360,000 active | activation, % at 2 µM
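Tetracycline-induced HEK293 TREx D1 cells, force-coupled to calcium signalling, were dye-loaded with a no-wash calcium kit. Compound was pin-added after a 10 s baseline. Fluorescence was read kinetically at 1 cycle/s for 180 s, with calcium rises flagged as agonism.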
TRHR PAM: qHTS for Small Molecule Agonists and Allosteric Enhancers of Human TRH Receptor: Primary Screen for Enhancers; enhancement, % at 2 µM; 0.66% of 360,000 active; Thyrotropin-releasing hormone receptor (Homo sapiens), P34981; TRHR cells, fluo-8 calcium fluorescence, EC20 TRH enhancement; in the data active = enhancement above about 30%
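TRHR-expressing cells loaded with fluo-8 calcium dye were read kinetically (ex 480/em 530) during compound addition, then stimulated with an EC20 of TRH (10 nM final). Enhancement of the Gq-mediated intracellular calcium response was scored.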
Large screens that a line does not name were inactive; ! = not confirmed by another sample. Rule as the data show it, unless noted: active = activation above about 30%; inactive = the rest.

O=[N+]([O-])c1ccc(N2CCN(CCOc3nonc3-c3ccccc3)CC2)c(Cl)c1	none
CCN(CC)c1ccc(C=C(c2nnnn2-c2ccccc2)c2nnnn2-c2ccccc2)cc1	none
Cc1cccc(-c2noc(-c3cccnc3NCc3ccco3)n2)c1	none
COc1ccc2cc(C(=O)/C=C/c3cc(OC)c(O)c(OC)c3)ccc2c1	none
Cc1ccc(C)c(OCC(=O)Nc2nonc2NC(=O)COc2cc(C)ccc2C)c1	none
O=C(Nc1ccc(Cc2ccncc2)cc1)c1ccc(Cl)c([N+](=O)[O-])c1	D1 antag -33.7
Cc1ccc(NC(=O)c2cc([N+](=O)[O-])ccc2N2CCOCC2)cc1C	D1 antag -30
Cc1noc(/C=C/c2ccc(-c3ccccc3Cl)o2)c1[N+](=O)[O-]	TRHR agonist 32, D1 agonist 133
CCc1nnc(NC(=O)C2Cc3ccccc3CN2S(=O)(=O)c2ccc(C)cc2)s1 (stereo not given)	none
CN(C)CCOc1ccc2c(c1)Sc1ccccc1CC2=O	D1 antag -30
OC(CNCCc1ccc(C(F)(F)F)cc1)COC(c1ccccc1)c1ccccc1 (stereo not given)	D1 potentiator 52.0, D1 agonist 100.6
N#Cc1c(C(F)(F)F)cc(-c2cccs2)nc1SCC(=O)Nc1cccc(Cl)c1	D1 agonist 47.2
O=C(NCc1cccnc1)c1ccc(Br)o1	D1 antag -32
COc1ccc(-n2c(-c3cnccn3)n[nH]c2=S)cc1	none
O=C(NC(=S)NCc1cccnc1)c1cc2ccccc2o1	none
COc1cccc2c1Oc1ncccc1N(C(=O)CCC(=O)NCc1ccccc1F)C2	none
CC(=O)Nc1ccc(S(=O)(=O)NC2(C(F)(F)F)NC(=O)N(C3CCCC3)C2=O)cc1 (stereo not given)	none
O=C(Nc1cccnc1)c1cc2nc(C3CC3)cc(C(F)(F)F)n2n1	D1 antag -31
NS(=O)(=O)c1ccc(N=Nc2c(-c3ccccc3)[nH]n(-c3nc(-c4ccccc4)cs3)c2=O)cc1	none
CC1(/[N+]([O-])=C/c2ccc(F)cc2)CCCCC1=O (stereo not given)	none
COc1cc(/C=C(\C#N)C(=O)N2CCOCC2)cc(Br)c1O	none
COc1ccccc1Nc1nc2c(S(=O)(=O)c3ccc(C(C)C)cc3)nnn2c2ccsc12	TRHR PAM 37
Cc1ccc(/C=C/C(=O)c2ccccc2O)cc1	none
O=C(CCCOc1ccccc1)NCCc1ccccc1	none
O=C(Cc1ccccc1)Nc1nnc2n1CCS2	none
O=C(c1cccc(S(=O)(=O)N2CCN(c3ccc(F)cc3)CC2)c1)N1CCCCCCC1	none
COc1ccc(C(OCC(O)CNCCc2ccc(S(N)(=O)=O)cc2)c2ccc(OC)cc2)cc1 (stereo not given)	none
CCNS(=O)(=O)c1ccc(NC(=S)NCc2ccco2)cc1	none
Cc1ccc(S(=O)(=O)NC(=O)Nc2ccc(N(C)C)cc2)cc1	none
CN1CCN(c2ccc(NC(=O)c3ccc(C(F)(F)F)cc3)cn2)CC1	D1 antag -41
O=C(Nc1ccc(F)c(Cl)c1)c1ccccc1	D1 antag -46
CCCCN(CC)S(=O)(=O)c1ccc(C(=O)Nc2nnc(-c3cccs3)o2)cc1	D1 agonist 39.8
Cn1cccc1/C=N/NC(=O)c1ccc[n+]([O-])c1	none
CC(C)c1onc(C(=O)NCc2ccccn2)c1[N+](=O)[O-]	TRHR PAM 31
CCc1ccc(Nc2ccc(C(=O)O)cc2[N+](=O)[O-])cc1	none
CCc1ccc2occ(CC(=O)NCc3ccccc3)c2c1	D1 agonist 49
COC(=O)C1=C(C)N(CC2CC2)C(=O)N[C@H]1c1ccc(Br)cc1	none
CCc1ccc2[nH]c(=O)c(C(c3nnnn3Cc3ccccc3)N3CCOCC3)cc2c1 (stereo not given)	none
Nc1cc2c(cc1C(=O)c1ccccc1)OCCO2	none
O=C(N/N=C/c1ccc(Br)s1)c1ccco1	none
Cc1ccc(-n2ncc3c(NCCc4ccc(S(N)(=O)=O)cc4)ncnc32)cc1	D1 antag -48
O=C(NCCCc1ccccc1)c1ccc(F)cc1	none
CCS(=O)(=O)c1nc(NC(C)=O)n[nH]1	D1 antag -45.7
Clc1ccc(OCCCCCN2CCCC2)c(Br)c1	D1 agonist 73
Cc1ccccc1C(=O)Nc1ccc(N2CCN(C)CC2)nc1	none
Cc1ccc(/C=N/NC(=O)c2nnn(-c3nonc3N)c2CN(C)C)o1	TRHR PAM 32
COc1cc(/C=C2\SC(=S)N(NS(=O)(=O)c3ccccc3)C2=O)ccc1O	D1 agonist 44
Cc1nc2ccc(NC(=O)CCS(=O)(=O)c3ccc(Cl)cc3)cc2s1	D1 antag -36
O=C(Nc1cccnc1)Nc1cc(Cl)cc(Cl)c1	D1 antag -33
CCOC(=O)c1ccc(NC(=O)CC2COc3ccccc3O2)cc1 (stereo not given)	D1 antag -30
NC(=O)c1ccc(N2CCN(c3ccccc3O)CC2)c([N+](=O)[O-])c1	D1 antag -56.2
N=C1/C(=C\c2coc3ccccc3c2=O)C(=O)N=C2SC(c3ccncc3)=NN12	D1 antag -31, TRHR agonist 146, D1 agonist 256, TRHR PAM 33
Cc1ccc(S(=O)(=O)N2CCN(S(=O)(=O)N3CCC(C)CC3)CC2)cc1C	none
C(=C\c1ccccc1)/CSc1nnc(-c2ccccn2)n1Cc1ccco1	none
O=C1CC(c2ccc(F)cc2)Sc2nc(C34CC5CC(CC(C5)C3)C4)nn21 (stereo not given)	D1 antag -52.2
C=CCOc1c(CNn2nnnc2N)cccc1OC	none
CCOc1ccc(CN2CCC(C(=O)Nc3cccc(-c4ccn[nH]4)c3)CC2)cc1Cl	D1 antag -53
COc1ccc(-c2cc(C(=O)O)c3c(C)nn(-c4ccccn4)c3n2)cc1	D1 antag -40
CC(SCc1cc(=O)n2c([nH]c3ccccc32)c1C#N)C(=O)O (stereo not given)	D1 antag -32.0
COc1cccc(Cn2c(N)c(C#N)c3nc4ccccc4nc32)c1OC	D1 antag -42.9
Fc1ccc(-n2cc(CNCCc3cccnc3)c(-c3ccccc3Cl)n2)cc1	D1 agonist 61.5
CN(C)/C=C1\SC(=S)N(c2ccc(F)cc2)C1=O	none
Cc1ccc2cccc(OCCCOc3ccccc3F)c2n1	D1 antag -49
COc1ccc(CCNC(=O)c2c(C)noc2C)cc1	D1 antag -43
CCOc1cc(/C=N/N=C2/NC(=O)C(CC(=O)O)S2)ccc1OCc1ccc(Cl)cc1 (stereo not given)	none
